# Compound activity (PubChem)
# aSyn UTR act: Activators via SNCA 5'UTR binding, MLPCN; actives 7.1% (n = 300,000); activity score, % (tested at 7.5 µM), hits read low; alpha-synuclein 5'UTR reporter, activators screen; AID 1814; in the data active means activity score below about -60%
# Numbers stand for hits; – = inactive. The list is a sample of the results.
SMILES,aSyn UTR act
COc1cccc(OCc2cc(C(=O)N(C)Cc3nc(C)cs3)no2)c1,-112
O=C(Nc1ccc(C(F)(F)F)cn1)Nc1cccs1,-75.9
COc1ccc2[nH]c(=O)c(-c3noc(-c4ccccc4)n3)cc2c1,-121.4
CCOc1ccc(NC(=O)c2cnc3scc(C)n3c2=O)cc1,-104.4
O=C(CCc1ccccc1)NNc1cc(N2CCCCC2)nc(N2CCCCC2)n1,–
CN(C)c1ccc(P(=O)(Nc2ccccc2)N2CCOCC2)c(NC(=O)c2cccs2)c1 (configuration not stated),-100
CC1CCc2c(sc(NC(=O)C3CCCO3)c2C#N)C1 (configuration not stated),-114.4
CN(C)c1nc(-c2ccccn2)nnc1-c1ccccc1,–
S=C(NCc1ccccn1)Nc1ccc(Cl)cc1Cl,-130
O=C(CSCc1ccccn1)Nc1ccccc1,-70
CC1CCC(NC(=O)c2ccc3snnc3c2)CC1 (configuration not stated),-86
O=C(COc1ccc(Br)cc1CO)Nc1ccccc1F,-181
CC(=O)c1ccc(NC(=O)Nc2ccc3c(c2)nc(C)n3C)cc1,-148
C[n+]1cn(/N=C/c2ccccc2)c2ccccc21,-86.9
Clc1ccc2c(c1)C(C1=NCCN1)c1ccccc1CS2 (configuration not stated),–
C/C(NC(=O)c1cccc(F)c1)=C1/C(=O)C[C@@H]2[C@H]1C2(C)C,-183
CN1CCN(c2ccc(NC(=O)N3CCc4ccccc43)cc2)CC1,–
CCN(CC)S(=O)(=O)c1cccc(-c2cn3cc(C)ccc3n2)c1,-78
CC(=O)Nc1ccc2nc(-c3cccn3C)[nH]c2c1,-87.9
O=C(N/N=C/c1cc(Br)ccc1O)C(=O)Nc1ccccc1OC(F)(F)C(F)F,–
COc1ccc(CN=Cc2[nH]c3ccc(Br)c(Cl)c3c2O)cc1,-77.7
CC1=NN(C(N)=S)C(=O)C1N=Nc1ccc(C)c(Br)c1 (configuration not stated),-128
NNc1nc2c(F)cc(F)cc2s1,-164.5
Cc1cc(Cl)ccc1OCC(=O)Nc1cccnc1,-108
CN(C)c1nc(N)nc(CSc2nc3cc(Cl)ccc3o2)n1,-126
SMILES,aSyn UTR act
COc1ccc(-c2nc3ccccn3c2NCc2ccc3c(c2)OCO3)cc1,-91.0
O=Cc1cc2ccccc2nc1SCc1ccc(Cl)c(Cl)c1,–
COc1cc(/C=N/N=C2/NC(=O)C(CC(=O)O)S2)ccc1OCc1cccc(Cl)c1 (configuration not stated),-184.9
CCOc1ccc(OCc2ccc(C(=O)N3CCOCC3)cc2)cc1,-91
Cc1ccc(C(=O)Nc2ccc(CN3CCS(=O)(=O)CC3)cc2)cc1C,-78
C#CCOCCOCCOCCNc1nc(N2CCN(C(=O)CCCCCCCCCCNC(=O)[C@H](CO)n3cc(CCCSC)nn3)CC2)nc(N2CCN(C(=O)CCCCCCCCCCNC(=O)[C@H](CCCCN)n3cc(C[C@@H](C)CC)nn3)CC2)n1,–
CCCN1CCC(Oc2cccc(C(=O)NCCc3ccccc3)c2)CC1,-72.2
COc1ccc2cc(/C=C/C(=O)c3ccco3)c(Cl)nc2c1,-78
Cc1ccnc(NC(=O)COc2ccc(Cl)cc2)n1,-83.5
COc1ccc(C2=NN(c3nc(-c4ccc(CNC(C)=O)cc4)cs3)C(c3ccco3)C2)cc1 (configuration not stated),-78
CCCCCOc1ccc(CSc2ncn[nH]2)cc1,-86.8
CN(C)c1ccc(/C=N/NC(=O)c2ccn(C)n2)cc1,-115
OC1(C(F)(F)F)CC(O)(C(F)(F)F)n2nc(-c3ccccc3)cc2N1 (configuration not stated),-126
O=C(/C=C/c1ccnc2ccccc12)c1cccs1,-79.9
O=C(Nc1ccc(CN2CCCCC2)cc1)c1cccc(Br)c1,-72
Cc1ccc2nc(/C(C#N)=C/c3cn[nH]c3-c3ccc(F)cc3)[nH]c2c1,-175
CC(C)c1ccc(S(=O)(=O)c2cc3cc(Br)ccc3oc2=O)cc1,-62.5
COc1cc(C(=O)NC(=S)NNC(=O)c2cnccn2)cc(OC)c1OC,–
COc1ccc(CCn2c(=N)c(C(=O)NCc3ccco3)cc3c(=O)n4ccccc4nc32)cc1,-73
c1ccc2c(Nc3nc4c(s3)CCCC4)cccc2c1,-157
O=C(CCc1nnc(-c2ccccc2)o1)NC1CCCCC1,-66
COc1ccc(C(=O)Nc2ccc(N3CCCC3)cc2)cc1OC,-166
O=C(Nc1ccc(N2CCCCC2)cc1)c1ccccn1,–
CC(C)C(=O)N1CCN(c2nc3ccc(Cl)cc3s2)CC1,-140
CCCn1c(-c2cccc([N+](=O)[O-])c2)nc2c1c(=O)[nH]c(=O)n2Cc1ccccc1,–
SMILES,aSyn UTR act
O=[N+]([O-])c1ccc(CSc2nc3ccccc3[nH]2)cc1,-114.2
O=C(Nc1ccc(-c2nc3cccnc3s2)cc1)C1CCCO1 (configuration not stated),–
CCOC(=O)c1ccc(NC(=O)Nc2ccccn2)cc1,-90
O=C(Nc1ccn(-c2ccccc2)n1)c1ccc(Cl)cc1,-135.8
CCOc1ccccc1CNC(=O)c1cc2oc3ccccc3c2n1C,–
O=C(Nc1ccccn1)c1ccc(S(=O)(=O)N2CCCCCC2)cc1,-87
Cc1ccc(-n2nc3ccc(NC(=O)C(C)C)cc3n2)cc1,-137
Cc1sc(NC(=O)COc2ccccc2)c(C#N)c1C,-91
COC(=O)c1ccc(COC(=O)CNC(=O)c2ccc(-c3ccccc3)cc2)cc1,-87
Clc1ccc(-c2nc3ccccn3c2CN2CCCCC2)cc1,-101
O=C(CSc1nnc(NC(=O)c2ccccc2F)s1)NCC1CCCO1 (configuration not stated),-72
Cc1cc(=O)[nH]c(N/N=C/c2ccccc2Cl)n1,-76.4
CN(C)c1ccc(N=Nc2nc3ccccc3n2C)cc1,-117
Cn1cccc1C1NC(=O)c2c(sc3c2CCC(C(C)(C)C)C3)N1 (configuration not stated),-97
CCOC(=O)c1c(C)[nH]c(N=Nc2ccc(OC)cc2)c1C,-249
COc1ccc(C2=CC(c3ccc(F)cc3)n3nnnc3N2)cc1 (configuration not stated),-130
CCN(CC)c1ccc(-c2nn3c(-c4n[nH]c5c4CCC5)nnc3s2)cc1,–
Cc1ccc(C(=O)O/N=C(\N)c2cccnc2)cc1[N+](=O)[O-],-124.8
O=C(c1ccco1)N1CCN(Cc2ccc(F)cc2Cl)CC1,-158
CC(C)(CO)NC(=O)c1ccc2nc(Cc3cccc(Cl)c3)oc2c1,-102
Cc1ccc(NC(=O)C2CCCN(C(=O)c3ccc(Cl)cc3)C2)cc1C (configuration not stated),-100
Cc1ccc(C2=Nc3ccccc3SC(c3cccc([N+](=O)[O-])c3)C2)cc1 (configuration not stated),-113.2
COC(=O)N/N=C/c1cccc(OCCSc2ccc(Cl)cc2)c1,-82
O=C(OC1CCCCC1)c1cc2ccccc2oc1=O,-109
O=C(c1cc(-c2cccs2)on1)N1CCOCC1,-169
SMILES,aSyn UTR act
COc1cccc(-c2nc(-c3ccc(NC(=O)c4cccs4)cc3)no2)c1,-154.2
CC(=O)c1sc(NC(=O)c2ccccc2)nc1-c1ccccc1,-139
O=C(NNC(=S)NC1CCCCC1)c1ccc(Cl)s1,-62.2
COc1cc(/C=N/NC(=Nc2ccc(C)cc2)c2nc3ccccc3s2)ccc1O,-148.5
Cc1cccc(NC(=O)NC(=O)c2ccccc2)n1,-139
O=C(/C=C/c1ccc(Cl)cc1Cl)Nc1ccncc1,-279.5
CCC(CC)c1nnc(NC(=O)c2ccc3ccccc3n2)s1,-85.7
Cc1ccc(NC(=S)N=Nc2c(O)n(C)c3ccc(S(=O)(=O)N4CCOCC4)cc23)cc1,–
CC#CCCCC(=O)Nc1ccccc1C(=O)O,-75
CC(=O)c1sc(NC(=O)c2cnc(Cl)c(Cl)c2)nc1C,-127.7
Cc1cccc(NC(=O)c2ccc(C(=O)c3ccccc3)cc2)n1,-102
Cc1cc(=O)oc2cc(OCC(=O)Nc3ccc(N4CCC(C)CC4)cc3)ccc12,-70
Cc1ccc2nc(-c3ccc(NC(=O)CN4C(=O)c5ccccc5C4=O)cc3)sc2c1,-200
O=C(Nc1ccc(N2CCCCC2)cc1)c1ccc2c(c1)OCCO2,-87
CCOc1ccc(N2C(=O)/C(=C/c3ccccc3)N=C2SC)cc1,-89.0
Cn1nccc1C(=O)Nc1ccc(Cl)cc1,-63
C=CCS/C(N)=N\N=C\c1c(O)ccc2ccccc12,-194.6
CCOc1ccc(/C(O)=C2/C(=O)C(=O)N(c3nc(C)c(C)s3)C2c2ccco2)cc1 (configuration not stated),-85
Cc1c(-c2ccccc2)nnn1-c1ccc(F)cc1F,-93.1
COc1cccc(C(=O)Nc2ccc(F)c(F)c2F)c1,-170
COc1cccc(C(=O)NCCn2ccc3ccccc32)c1,-119
